Data on three compounds can be found in PubChem BioAssay (NCATS).

The structures appear in SMILES notation. Records with an inconclusive call do not appear. Where a call stands in place of a potency, no number is given. Activity calls are given as the source filed them. The call rests on the fitted dose curve; in most records, active means well fitted inhibition curve with a large enough effect; inconclusive means small, poorly fitted or top-dose-only effect; inactive means flat fitted curve, though single readings scatter.

Calcium and integrin-binding protein 1 (Homo sapiens), sequence (Q99828 whole entry, looked up): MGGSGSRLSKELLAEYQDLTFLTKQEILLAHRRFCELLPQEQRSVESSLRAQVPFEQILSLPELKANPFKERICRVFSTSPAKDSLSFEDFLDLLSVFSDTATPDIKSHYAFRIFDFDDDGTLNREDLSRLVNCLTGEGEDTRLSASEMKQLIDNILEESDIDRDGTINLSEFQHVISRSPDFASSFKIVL

The assay has as its target Calcium and integrin-binding protein 1 (Homo sapiens) (UniProt Q99828). In words: Primary qHTS for Identification of Calcium Integrin Binding Protein 1 (CIB1) Competitor (AID 1508620). Further: top concentration of the series differs between compounds. The note with it: CIB1-GST / FITC-alphaIIb peptide fluorescence polarization; series mostly up to 57.7 µM. A digest of the protocol:
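Fluorescence polarization competition: GST-tagged CIB1 (1 uM final) preincubated with compound 15 min at room temperature, then FITC-labelled alphaIIb peptide (100 nM final) added. After 15 min at room temperature, polarization read at Ex 480/Em 540.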
Consider `CC1=CC(=O)C[C@H]2[C@@H]1CC[C@@H](C)[C@]21CO[C@H](c2ccoc2)C1=O`, for which the Potency entry was “inactive”.

Consider `Cc1coc2c1CC1OC1(C)CCC1OC1(C)C2` (stereo not drawn), for which the Potency entry is “inactive”.

With `OCC1OC(Oc2cc(O)c3c(c2)OC(c2ccc(O)cc2)C(O)C3)C(O)C1O` (stereo not drawn), the Potency entry was “inactive”.
